Results: ChEMBL document CHEMBL3988442, “University of Dundee, Small-Polar-MMV Screening Library” (2021)
The campaign covered roughly 48,000 compounds. About 13,000 (27%) showed an effect of 50% or more. The list shows a part of the results.

system: Wolbachia pipientis; experiment: Anti-Wolbachia Cell-Based Screen; type: functional; design: scale not given: in the data most compounds retested in dose-response had high values; conditions: 5 µM

Row | Structure (SMILES) | Percent Effect
1 | COc1ccc(NC(=O)Cn2nc(C)c(C)cc2=O)cc1OC | -16.79%
2 | COCCN1CCc2cc(C(=O)O)c(-c3ccoc3)nc2CC1.O=C(O)C(F)(F)F.O=C(O)C(F)(F)F | -9.804%
3 | COc1ccc(C(=O)N2C[C@@H](NC(=O)N(C)C)[C@H](C(C)C)C2)c(OC)n1 | 83.06%
4 | CC(C)(C)c1cc(NC(=O)CN2CCCCC2Cn2cncn2)on1 (stereo not given) | -6.385%
5 | CC(=O)N1CCN(CCCSCc2ccccc2)CC1 | -1.866%
6 | Cc1oc(NC(=O)C(C)N2CCN(C(=O)C3CC3)CC2)c(C#N)c1C (stereo not given) | 9.3%
7 | Cc1ccc(NC2CCN(C(=O)CCc3cscn3)CC2)nn1 | 118.6%
8 | O=C(NC[C@H]1COCc2nc3cc(F)ccc3n21)c1cccnc1 | -2.363%
9 | CCNC(=O)[C@@H]1C[C@H](NC(=O)c2ccccc2C#N)CN1CCCSC | -7.827%
10 | CN(C)C(=O)c1cccc(CN2CCOC(Cn3cccn3)C2)c1 (stereo not given) | 104.7%
11 | COCC(=O)N1CCn2c(CN3CCN(C)CC3)cnc2C1.O=C(O)C(F)(F)F.O=C(O)C(F)(F)F | -7.166%
12 | O=S(=O)(Cc1ccc(F)c(Cl)c1)NC(CO)c1ccco1 (stereo not given) | -13.92%
13 | Cl.O[C@@H]1CN(Cc2ccc(F)c(F)c2)CC[C@H]1NCc1ccccn1 | 84.03%
14 | CC(C)c1nc(C(=O)N2CCc3ccccc3C2C(=O)O)cs1 (stereo not given) | -0.5058%
15 | Clc1ccccc1OC1CN(CC2CCOC2)C1 (stereo not given) | -8.991%
16 | Cc1cccc(S(=O)(=O)NCC(C)(C)CC(C)O)c1C#N (stereo not given) | -19.79%
17 | CC(NC(=O)COc1ccccc1C(=O)O)c1ccc(F)cc1 (stereo not given) | -21.32%
18 | CC(NC(=O)CN1C=Nc2ccccc2S1(=O)=O)C1CC1 (stereo not given) | 22.51%
19 | CCCS(=O)(=O)N1CCC2(CC1)CN(c1ccccn1)CCO2.O=C(O)C(F)(F)F | 3.761%
20 | CC(=O)NCc1ccc(C(=O)N2CCCc3c(F)ccc(C)c32)cc1 | -14.03%
21 | CSc1ccc(CNC(=O)C2CC(=O)N(C(C)(C)C)C2)cc1 (stereo not given) | 13.09%
22 | CC(=O)N1CCC2(CC1)CN(C(=O)c1cccc3[nH]ccc13)CCO2 | -6.539%
23 | COCCCC(=O)Nc1[nH]nc(-c2ccncc2)c1C | 2.915%
24 | Cc1ccc2c(n1)N(CCN(C)C)CCN(C(=O)N1CCOCC1)C2 | -2.22%

Row | Structure (SMILES) | Percent Effect
25 | Cc1ccnc(OCC(=O)N2CCN(c3ncccn3)CC2)n1 | 1.434%
26 | Cc1nc(CN2CCC(CNC(=O)NCCC3CCC3)CC2)oc1C | -2e-14%
27 | COCc1nc(N2CC[C@H](N(C)C)C2)c2cnn(C)c2n1 | 102.3%
28 | CC(C)OCc1nn(C)c2c1CCN(Cc1ccco1)C2.O=C(O)C(F)(F)F | -9.352%
29 | Cc1cc(F)c(C(C(=O)O)N2CCN(Cc3ccccn3)CC2)cc1Cl (stereo not given) | 7.172%
30 | CCN1CCCN(c2ccc(-n3ccc(C)n3)nn2)CC1 | -3.628%
31 | O=C(c1cc2c(s1)CCOC2)N1CCCCC1Cn1cccn1 (stereo not given) | 96.86%
32 | CCc1nc2c(NCC3COc4c(cccc4OC)C3)ncnc2o1 (stereo not given) | -3.271%
33 | O=C(CC1CCCCC1)N1CCN(C(=O)NCc2ccccn2)CC1 | -2.156%
34 | COC(=O)c1ccc(CNC(C)(C)c2ccccc2OC)o1 | 5.551%
35 | CCN1CCN(CCCNC(=O)c2cc3ccc(C)cc3nc2C)CC1 | 26.08%
36 | CC(C)(C)c1cc(NC(=O)CN2CCCC2Cn2cccn2)on1 (stereo not given) | 83.96%
37 | CCN(CC)Cc1cc(C(=O)N2CCC3(CC2)NCCNC3=O)c(C)o1 | -9.012%
38 | CCC1=N[C@@]2(CC[C@@H]3CN(C(=O)NCc4ccccc4)C[C@@H]32)C(=O)N1 | -15.34%
39 | Clc1cccc2c1CCN(Cc1nc(CC3CC3)no1)C2 | -15.7%
40 | Cc1ccc(CN2CCc3c(COCC4CC4)nn(C)c3C2)s1.O=C(O)C(F)(F)F | 115.6%
41 | COc1ccc(N2CCN(Cc3nc(CSC)no3)CC2=O)cc1 | 98.96%
42 | CCn1c(C)cc(C(=O)N2CCCC(n3ccnc3C)C2)c1C (stereo not given) | 101.9%
43 | COC(=O)c1sccc1S(=O)(=O)N1CCC(Oc2cnccn2)CC1 | 2.794%
44 | CCOC(=O)NCC(=O)Nc1nc2ccccc2n1C(C)(C)C | 17.02%
45 | CCc1ccc(CN2Cc3nccn3CC(Cn3cncn3)C2)o1.O=C(O)C(F)(F)F (stereo not given) | 101.6%
46 | CCNC(=O)NC(=O)CNc1cc(C(=O)OC)cc(C(F)(F)F)c1 | -3.63%
47 | COc1nc(C)c(C(=O)N2CCN(c3ncccc3C)CC2)s1 | -23.23%
48 | COc1cn(-c2ccccc2)nc1C(=O)NCCCN1CCCC(C)C1 (stereo not given) | 0.4079%

Row | Structure (SMILES) | Percent Effect
49 | C[C@]1(O)CN(Cc2ncccc2F)CC[C@@H]1Oc1cccc(F)c1 | 113.6%
50 | Cc1ccc(C(C)(C)CNC(=O)NC(C)Cn2cncn2)cc1 (stereo not given) | 14.21%
51 | Cc1ccc(C)c(CN(C)Cc2nnc3ccccn23)c1 | -4.756%
52 | CN(C)c1ccc(C(=O)Nc2cnn(Cc3ccccn3)c2)cc1 | -12.03%
53 | CC(C)(C)n1cc(C#N)cc1NC(=O)CCNC(=O)c1ccco1 | -15.76%
54 | COCCOc1ccccc1C(=O)N(C)Cc1ncc(C)c(OC)c1C | -3.129%
55 | COc1ccsc1C(=O)NC1CCN(c2cccc(F)c2)CC1 | 98.27%
56 | O=C(O)C(F)(F)F.O=C(c1ccco1)N1CCOC2(COCCN(c3ncccn3)C2)C1 (stereo not given) | -16.99%
57 | c1cnn(CC2CCCN2Cc2ccc(-n3cccn3)cc2)c1 (stereo not given) | 123%
58 | CN(C)S(=O)(=O)N1CCCCC1CCc1ccc(O)cc1 (stereo not given) | 3.428%
59 | CSCC(=O)N1CCCN(c2ccncc2C)CC1 | -12.26%
60 | Cn1cc(CN2C[C@@H]3COC[C@]3(C(=O)N3CCCO3)C2)cn1 | -0.6058%
61 | CCN(Cc1ccncc1)c1cc(C2CCNCC2)nc(C)n1 | 95.16%
62 | CS(=O)(=O)NC(=O)c1nnn(-c2cccc(F)c2)c1C1CC1 | 110.8%
63 | Cc1nc(CN2CCc3nn(C(C)C)c(=O)cc3C2)oc1C | -3.167%
64 | CCN(CC)C(=O)CN(C)CCn1nc2ccccn2c1=O | 106.3%
65 | Cc1[nH]nc(CCC(=O)N2CCc3ncnc(NCCO)c3CC2)c1C | 77.14%
66 | CC(C)COCc1cncc2c1CCN(Cc1cnn(C)c1)C2.O=C(O)C(F)(F)F.O=C(O)C(F)(F)F | -4.372%
67 | COc1cccc(C(=O)N2CCN(C(=O)CCCn3ccnc3)CC2)c1 | -1.45%
68 | CCCS(=O)(=O)N1CCC2(CCC(=O)N(Cc3ccccc3)C2)CC1 | -5.429%
69 | N#CC1(C(=O)N2CCN(c3nccs3)CC2)CCCCC1 | -10.71%
70 | CC(C)N(C)CCCNC(=O)c1cnn(C(C)(C)C)c1C(F)(F)F | 5.452%
